These results are taken from the supplement of paper PMC8728848.

Holding throughout (test): glycan array binding signal (z-score within array); higher = stronger binding
Conditions in all cases: glycan notation: IUPAC condensed, linker removed

For experiment [1], the target named is Fuc(a1-2)Gal(b1-4)GlcNAc(b1-3)Gal(b1-4)GlcNAc(b1-3)Gal(b1-4)GlcNAc. Summed up:
(§1)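 Negative Z-scores can be read as non-binding. The Z-score is calculated within each array and then averaged across arrays of one protein sequence at different concentrations or buffers and across linkers. Arrays, 3228 in all, were curated from the Consortium for Functional Glycomics database and kept only where the protein sequence was available.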

Experiment [2] addresses Fuc(a1-3)[Gal(b1-4)]GlcNAc(b1-4)Gal(b1-4)[Fuc(a1-3)]GlcNAc(b1-4)Gal(b1-4)[Fuc(a1-3)]GlcNAc. Summed up: as §1
In experiment [3] the target is Gal(b1-4)GlcNAc(b1-3)[GlcNAc(b1-6)]Gal(b1-4)GlcNAc. Summed up:
as §1

The target of experiment [4] is Gal3S(b1-3)GalNAc. A digest of the protocol:
as §1

Experiment [5] deals with Gal3S4S(b1-4)GlcNAc. Summed up: as §1
Experiment [6] addresses Gal3S6S(b1-4)GlcNAc6S. A digest of the protocol:
as §1

The target in experiment [7] is Gal6S(b1-4)Glc6S. A digest of the protocol:
as §1

The target in experiment [8] is GalNAc(b1-3)Gal. A digest of the protocol:
as §1

For experiment [9], the target named is GlcNAc(a1-6)Gal(b1-4)GlcNAc. Summed up:
as §1

Experiment [10] concerns the target GlcNAc(b1-2)Man(a1-3)[GlcNAc(b1-2)Man(a1-6)]Man(b1-4)GlcNAc(b1-4)GlcNAc. Summed up:
as §1

The target in experiment [11] is GlcNAc(b1-3)Gal(b1-3)GalNAc. A digest of the protocol: as §1
In experiment [12] the target is GlcNAc(b1-4)GlcNAc(b1-4)GlcNAc(b1-4)GlcNAc(b1-4)GlcNAc. Summed up: as §1
Experiment [13] concerns the target GlcNAc(b1-4)GlcNAc(b1-4)GlcNAc(b1-4)GlcNAc(b1-4)GlcNAc(b1-4)GlcNAc. Summed up:
as §1

Experiment [14] has as its target Man(a1-2)Man(a1-3)Man. A digest of the protocol: as §1
Experiment [15] concerns the target Man(a1-3)[Man(a1-6)]Man(a1-6)[Man(a1-3)]Man(b1-4)GlcNAc(b1-4)GlcNAc. A digest of the protocol:
as §1

Experiment [16] addresses Man(a1-6)Man. Summed up:
as §1

Experiment [17] deals with Neu5Ac(a2-3)Gal(b1-4)Glc. Summed up:
as §1

Experiment [18] addresses Neu5Ac(a2-3)Gal(b1-4)[Fuc(a1-3)]GlcNAc(b1-3)Gal. Summed up: as §1
Experiment [19] addresses Neu5Ac(a2-6)Gal(b1-4)GlcNAc(b1-2)Man(a1-3)[GlcNAc(b1-2)Man(b1-4)GlcNAc(b1-2)Man(a1-6)]Man(b1-4)GlcNAc(b1-4)GlcNAc. Summed up:
as §1

Experiment [20] concerns the target Neu5Ac(a2-6)Gal(b1-4)GlcNAc(b1-2)Man(a1-3)[Neu5Ac(a2-6)Gal(b1-4)GlcNAc(b1-2)Man(a1-6)]Man(b1-4)GlcNAc(b1-4)GlcNAc. Summed up:
as §1

In experiment [21] the target is Neu5Gc(a2-3)Gal(b1-4)GlcNAc. Summed up: as §1

This is one part of a sample in which the strongest signals are shown more often than they occur.

B1: MD-2 (Homo sapiens) (protein)
chain: MLPFLFFSTLFSSIFTEAQKQYWVCNSSDASISYTYCDKMQYPISINVNPCIELKGSKGLLHIFYIPRRDLKQLYFNLYITVNTMNLPKRKEVICRGSDDDYSFCRALKGETVNTTISFSFKGIKFSKGKYKCVVEAISGSPEEMLFCLEFVILHQPNSN
Regarding B1, the “glycan array binding signal (z-score)” value in experiment [1] is 0.156; in [2], -0.473; in experiment [3] it was -0.262; in experiment [4], -0.242; in [5], 3.89; in experiment [6], 6.6. For the same molecule, the “glycan array binding signal (z-score)” value in experiment [7] was 6.38; in [8], -0.354; in [9], -0.163; in [10] it was -0.316; in [11], -0.326; in experiment [12], 4.23. Further, the “glycan array binding signal (z-score)” value in experiment [13] was 5.59; in [14], -0.386; in [15] it was 0.116; in experiment [16], 0.081; in experiment [17], -0.127; in experiment [18], -0.504. Besides, the “glycan array binding signal (z-score)” value in [19] was -0.331; in [20] it was -0.321; in experiment [21], -0.291.
